Compound activity (PubChem BioAssay)
Cycloheximide cs: counter-screen for Shiga toxin inhibitors: cycloheximide protein synthesis inhibition | cell reporter, cycloheximide protein synthesis inhibition counterscreen | max response, % | 12% of 300,000 active | AID 2314; in the data active = max response mostly above about 13%, no sharp cut-off; inactive = mostly below about 14%; note: read at 38.3 µM for the half of the compounds with a filed dose
Marburg entry inh: blocks Marburg virus binding to or entry into cells | Potency, µM (titrated, usually from 37.8 µM), usual class: inhibitors | Marburg virus pseudotyped entry inhibition, cell reporter | 1.8% of 300,000 active; calls by dose curve; tested in HEK293 cells
LASV entry inh: inhibitors of Lassa virus binding or cell entry; 1.2% of 300,000 active; Lassa virus pseudotype entry inhibition, cell reporter; AID 540256; Potency, µM (titrated, usually from 37.9 µM), most hits filed as inhibitors; calls by dose curve; tested in HEK293 cells; note: nearly all actives have a fitted effect of over 50% in size
Shiga toxin inh: inhibitors of Shiga toxin in Vero cells; Vero cells, Shiga toxin protein synthesis inhibition reporter; inhibition, % at 38.7 µM; 9.2% of 290,000 active; in the data active = inhibition mostly above about 28%, no sharp cut-off; inactive = mostly below about 43%
HCV inhibitor: inhibitors of hepatitis C virus infection. Huh7.5.1 HCVcc-Cre infection, luciferase reporter, 44 h. Potency, µM (top dose mostly 41.8 µM), hits mostly inhibitors. 3.4% of 340,000 active. AID 651820; active = well fitted inhibition curve with a large enough effect; inconclusive = small, poorly fitted or top-dose-only effect, or another doubt; inactive = no such curve, though single readings can be large or run the other way
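Luciferase read-out (15 sec integration) after a 15 min room-temperature substrate step quantifies HCVcc-Cre infection. Cells, 1,000 per well, had compound added 4 h post-plating, then virus at ~0.5 moi, and were cultured 44 h.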
FMDV inh: blocks foot and mouth disease virus. FMDV antiviral cell-based qHTS. Potency, µM (top dose mostly 57.9 µM), usual class: inhibitors. 1.2% of 410,000 active; calls by dose curve; tested in HEK293T cells; note: read-out not given here; nearly all actives have a fitted effect of over 45% in size
Hits are given with their value; - = inactive; ? = inconclusive; . = no result shown; + = active, no number; [ ] = dose if it differs, or a comment. Rows were chosen to be rich in hits. Some 13% of all compounds tested hit in one or more screens of this group.

SMILES | Cycloheximide cs | Marburg entry inh | LASV entry inh | Shiga toxin inh | HCV inhibitor | FMDV inh
CC1=C(C(=O)Nc2ccc(C)cc2C)C(c2cccc([N+](=O)[O-])c2)n2nc(C(=O)OC(C)C)nc2N1 (stereo unspecified) | - | ? | - | - | ? | -
O=C(N/N=C/c1ccccn1)c1ccc(NC(=O)c2ccc(F)cc2)cc1 | - | - | - | - | - | -
CC(C)c1ccc(Nc2c(-c3ccco3)nc3ccccn23)cc1 | . | - | - | . | . | -
CC(=O)c1c(C)[nH]c(C(=O)OCc2cc(=O)n3cc(Br)ccc3n2)c1C | . | . | . | . | - | -
Cc1ccc(C(=O)/C=C2\NCCNC2=O)cc1 | 32 | - | ? | 10 | - | -
CC(=O)Nc1sc(N/N=C\c2ccccc2)nc1-c1cccs1 | 31 | - | - | + | - | -
Cc1nc2ccccc2c(=O)n1-c1ccc([N+](=O)[O-])cc1 | 41.6 | ? | ? | 63.9 | - | -
CN(C)S(=O)(=O)c1cccc(NC(=O)CCCC2CCCCC2)c1 | . | . | . | . | ? | -
CC1CCc2c(sc(NC(=O)c3ccc(-c4ccccc4[N+](=O)[O-])o3)c2C#N)C1 (stereo unspecified) | - | - | - | - | ? | .
c1ccc(-c2ccc(OCCN3CCCC3)cc2)cc1 | 32.4 | . | . | 51.9 | . | .
CN(C)c1cccc(C(=O)N/N=C/c2ccsc2)c1 | 67.0 | ? | ? | 80.3 | - | -
CN(c1nnc(N)s1)C1CCCCC1 | - | - | - | - | -[8.37 µM] | -
Cc1ccc(N2CC(NC(=O)CCc3ccccc3)CC2=O)cc1 (stereo unspecified) | . | . | - | . | . | -
CC(C)N(c1ccccc1)c1ccc(NC(=O)CCl)cc1 | - | . | . | - | ? | 40µM
COc1ccc(C2/C(=C(/O)c3ccc4c(c3)CC(C)O4)C(=O)C(=O)N2CCCN2CCOCC2)cc1OC (stereo unspecified) | - | - | - | - | - | -
O=C(O)c1cc(Nc2nc(N3CCOCC3)nc(N3CCOCC3)n2)ccc1Cl | - | - | - | - | - | -
CCCCn1nnc(NC(=S)NC(=O)c2cccs2)n1 | 28 | ? | - | 115 | - | -
Cn1c(=O)c2c(ncn2CC(COCc2ccc(Cl)cc2)OCc2ccc(Cl)cc2)n(C)c1=O (stereo unspecified) | - | 7.9µM | ? | - | ? | ?
COc1ccccc1-c1noc2ncnc(Nc3cccc(C)c3)c12 | - | . | . | - | - | -
O=S(=O)(CC(CN1CCCCC1)N1CCCCC1)c1ccc2ccccc2c1 (stereo unspecified) | - | 3.5µM | ? | - | - | ?
O=C(/C=C/c1ccc(NC(=O)c2ccccc2-c2ccccc2C(=O)O)cc1)c1ccccc1 | 10.4 | . | . | 37.4 | - | ?
O=C(Nc1cccc(C(F)(F)F)c1)c1cc(-c2ccc(Cl)s2)nc2ccccc12 | . | - | - | . | . | ?
CCOc1ccc(C2(C)NC(=O)N(CCN(C)C)C2=O)cc1 (stereo unspecified) | - | - | - | . | ? | -
COc1ccccc1Cn1c(C(C)C)nc2ccccc21 | - | . | . | - | - | -
Cc1ccc(Oc2ccc(NC(=O)CCC(=O)OCC(=O)c3cccs3)cc2)cc1C | 17 | ? | - | - | - | -
SMILES | Cycloheximide cs | Marburg entry inh | LASV entry inh | Shiga toxin inh | HCV inhibitor | FMDV inh
C=C(C)c1cccc(C(C)(C)NC(=O)Nc2ccc(C)cn2)c1 | 21 | - | - | 63 | 8.9µM | -
O=C(O)CSc1ncnc2c1oc1ccccc12 | - | - | - | - | - | -
COc1ccc(OCc2cc(C(=O)NCCc3ccccc3)no2)c(Cl)c1 | - | . | . | - | ? | -
CCn1c(C)nc2cc(C(=O)NNC(=S)Nc3ccccc3Cl)ccc21 | 40 | ? | - | 51 | - | -
Cc1ccc(C(=O)/C=C2\NCC(C)NC2=O)cc1 (stereo unspecified) | - | 5.6µM | 8.9µM | - | - | -
CCOC(=O)c1cc(-c2nnc(-c3ccc(Cl)cc3)o2)c(C)nc1C | - | - | . | - | - | -
CC(=O)NCCNc1nc(NCc2ccccc2)nc2ccsc12 | . | . | . | . | . | -
CCOC(=O)c1sc(NC(=O)Nc2ccccc2)cc1C | 152 | 16µM | 14µM | 99 | ? | -
O=C(Nc1ccc(OC(F)(F)F)cc1)N1CCN(c2ccnc3cc(Cl)ccc23)CC1 | - | . | . | - | 11µM | ?
CCc1ccc(OCc2nnc(SCC(=O)NC3CCCCC3)o2)cc1 | - | - | . | 47 | - | -
O=C(Cc1ccccc1)NCc1ccccn1 | - | . | . | - | - | -
COc1cccc2sc(N(CCCN(C)C)C(=O)c3ccc(S(=O)(=O)N4CCCc5ccccc54)cc3)nc12 | - | . | . | - | 14.1µM | ?
